TWEAK-Fn14 inh – blocks TWEAK-Fn14 interaction in a reporter cell assay. actives 2% (n = 360,000). AID 1159606. inhibition, % at 10 µM. TWEAK-stimulated Fn14 reporter cells, luciferase luminescence, 8 h; in the data active = inhibition above about 50%
TROY signal inh – inhibitors of TROY-dependent NF-kB signaling; actives 0.98% (n = 360,000); inhibition, % at 10 µM; AID 1347056; Q293 LMP1-TROYcd NF-kB luciferase reporter, 4 h;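 active = compounds whose plate-normalised and pattern-corrected inhibition of the luciferase reporter signal at the single screening dose is 50% or more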
TRPM1 prom inh – MITF TRPM1 promoter inhibition in SK-MEL-5 cells; SK-MEL-5 TRPM1 promoter luciferase, 24 h; inhibition, % at 12.5 µM; actives 0.83% (n = 330,000); AID 488899;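 active = mean inhibition across replicates of 60% or more, whatever share of single replicates reaches that level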
HIF-2a inh – inhibitors of HIF-2a. actives 0.72% (n = 360,000). inhibition, % at 18.8 µM. AID 624352. 786-0 RCC cells HIF-2a reporter, luciferase luminescence, overnight;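 active = inhibition of the luminescence signal of 40% or more relative to plate controls, in a single-dose primary screen at 18.75 µM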
EBV LMP1 NFkB – Epstein-Barr LMP1 NF-kappaB reporter inhibition. LMP1-induced NF-kappaB luciferase reporter cells, luminescence. inhibition, % at 12.5 µM. actives 0.69% (n = 350,000). AID 504558; in the data active = inhibition above about 41%
Peg3 prom inh – Peg3 promoter activity inhibition. HeLa PEG-Prom luciferase reporter, luminescence, overnight. inhibition, % at 20 µM. actives 1.7% (n = 360,000). AID 588405;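 active = inhibition of at least 50% at 20 µM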
Numbers stand for hits; 0 = inactive; - = no result shown. This is a sample that favours compounds with a hit; in the whole collection about 4% have one here.

SMILES	TWEAK-Fn14 inh	TROY signal inh	TRPM1 prom inh	HIF-2a inh	EBV LMP1 NFkB	Peg3 prom inh
O=C(Nc1ccc2ccccc2c1)c1ccccc1O	90.2	58.9	0	0	0	0
COc1ccc(-n2c(SCC(=O)Nc3cc(C(=O)O)ccc3C)nc3ccccc3c2=O)cc1Cl	0	0	0	0	0	0
CCc1nc(Nc2ccc3c(c2)OCCO3)c2oc3ccccc3c2n1	79	0	0	0	0	69
Cc1cc(Cl)ccc1OC(C)C(=O)N1CCCN(C(=O)C(C)Oc2ccc(Cl)cc2C)CC1 (stereo not given)	63	0	0	0	0	0
O=C(OC1CCOC1=O)c1ccccc1C(=O)c1ccc(Cl)c([N+](=O)[O-])c1 (stereo not given)	65.8	0	0	0	0	0
O=C(N/N=C(\CC(=O)c1cccs1)C(F)(F)F)c1ccncc1	0	0	0	0	0	0
O=C(c1noc2c1CSc1ccccc1-2)N1CCN(c2ccc(Cl)cc2)CC1	0	0	0	0	68	0
Cc1nc(Nc2nc(-c3ccccc3)cc(=O)[nH]2)nc2ccccc12	0	0	0	0	0	64
COc1ccc(SC[C@H](Cc2ccccc2)N2CC[C@@H](C(C)(C)C)CCC2=O)cc1	0	0	0	0	0	0
Cc1cc(Br)c2c(c1)/C(=C/C(=O)c1cccs1)C(=O)N2	0	0	0	0	0	69
COc1ccc(/C=C2/SC(=S)N(CCCC(=O)Nc3ccccc3C(=O)O)C2=O)cc1	0	75	0	91	0	0
Cc1ccc(-c2nc(N)sc2-c2ccccc2)cc1C	86	53	0	0	0	0
C=CCN(CC=C)Cc1cc(=O)oc2cc(C)c(Cl)cc12	0	0	-	0	-	0
COc1cc(C=O)ccc1OCCCOc1ccccc1C(=O)O	102	84	0	0	0	0
CCCCCC(=O)N1C[C@@H](O)[C@H](n2cc(COC(=O)c3ccccc3)nn2)C[C@@H]1c1ccc(Cl)cc1	0	0	-	0	0	0
Cn1cc(/C=C/C(=O)c2ccccc2)c2ccccc21	71	0	0	0	0	0
CCCCCCCC[n+]1cccc(C(=O)N(CC)CC)c1	0	0	0	0	0	0
Cc1ccc(NC(=O)c2cccs2)cc1S(=O)(=O)Nc1cccc(Cl)c1	60	0	0	0	0	0
CC(=NNC(=S)N1CCCC1)c1ccccn1	0	0	-	0	57	0
CCOC(=O)/C(=C/c1ccc(OC(=O)c2ccncc2)cc1)C(C)=O	0	0	0	0	0	0
O=C(Nc1ccc(N2CCN(C(=O)c3ccc(Cl)cc3)CC2)cc1)c1cc2ccccc2o1	90	69	0	0	0	0
O=C(Nc1nnc(-c2ccccc2)o1)NC1CCCCC1	0	0	0	0	68	0
CCCc1c(C(=O)N/N=C(\C)c2ccccc2O)nnn1-c1nonc1N	0	0	-	0	0	0
CCC(C)c1ccccc1NC(=O)COC(=O)c1ccc2[nH]c3c(c2c1)CCCC3 (stereo not given)	98	56	0	0	0	0
O=C1OC(c2ccc(Cl)cc2)/C(=C(/O)c2ccccc2)C1=O (stereo not given)	0	0	0	0	0	0
SMILES	TWEAK-Fn14 inh	TROY signal inh	TRPM1 prom inh	HIF-2a inh	EBV LMP1 NFkB	Peg3 prom inh
Cc1cccc(Oc2ccc(N)cc2)c1	0	0	0	0	0	0
CC(C)CN(C(=O)COC(=O)c1cncc(Br)c1)c1c(N)n(Cc2ccccc2)c(=O)[nH]c1=O	0	0	0	0	0	0
CN(C)C1=NCCN1CCc1cccc(F)c1	0	0	0	0	0	0
Cc1cc(C(=O)COC(=O)c2cccnc2Cl)c(C)n1C	76	0	0	0	0	0
O=C(NC(=S)NCCN1CCOCC1)c1ccc(Cl)cc1	0	0	0	0	0	0
COc1ccccc1CN1CCN(Cc2ccc3ccccc3c2)CC1	0	0	0	0	0	0
COc1ccc(-c2oc3c(c2C(=O)OCCO)C(OCCO)CCC3)cc1 (stereo not given)	0	0	-	0	-	-

Screening results from PubChem.
